Consider 21 compounds from the supplement of paper PMC12669032.

Unmarked numbers belong to inactive results.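 How the source made its calls: active = AUC reduced over 20% with Padj below 0.05 in at least 2 of 3 replicates; inactive = otherwise.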

One test has as its system Roseburia intestinalis. Nature of the test: growth AUC relative to DMSO control (median of replicates) (fraction); higher = more growth (less inhibition), active = hit call of the paper. As to conditions: 20 µM; 24 h. Put shortly: (§1)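 Gut bacterial monocultures in mGAM were treated with 20 µM compound (1% DMSO) and grown anaerobically at 37 °C in round-bottom 96-well plates from OD600 0.05. OD600 was read hourly for 24 h, with the minimum OD set to 0. Area under the growth curve was normalised to the plate median of solvent-only wells, or to row and column medians on the industrial chemical plate. Each value is the median of three biological replicates, each grown on a separate day.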

Another test has as its system Streptococcus salivarius. The test is described as above. The note with it: 20 µM; 24 h. In outline:
as §1

For `CCNc1nc(NC(C)C)[nH]c(=O)n1`, the figures for the “growth AUC” value in the test on Roseburia intestinalis and with Streptococcus salivarius were 1.04 and 1.02, respectively.
In the case of `Fc1ccc(Oc2ccnc3cc(Cl)cc(Cl)c23)cc1`, the “growth AUC” value was 1.02 in the test on Roseburia intestinalis and 0.956 in the test with Streptococcus salivarius.
The corresponding values for `ClC1=C(Cl)C2(Cl)C3C(Cl)C=CC3C1(Cl)C2(Cl)Cl` (configuration not stated) are 0.918 and 0.928.
With `O=C(NC(=O)c1c(F)cccc1F)Nc1ccc(Oc2ccc(C(F)(F)F)cc2Cl)cc1F`, the “growth AUC” value in the test on Roseburia intestinalis is 1.1; with Streptococcus salivarius, 0.985.
Consider `CC(C)NC(=O)N1CC(=O)N(c2cc(Cl)cc(Cl)c2)C1=O`, for which the “growth AUC” value with Roseburia intestinalis was 1.07; with Streptococcus salivarius, 1.05.
The corresponding values for `ClC1(Cl)C2(Cl)C3(Cl)C4(Cl)C(Cl)(Cl)C5(Cl)C3(Cl)C1(Cl)C5(Cl)C24Cl` (configuration not stated) are 0.958 and 0.922.
Take `CCOP(=O)(OCC)O/C(=C\Cl)c1ccc(Cl)cc1Cl`: the results for the “growth AUC” value in the test on Roseburia intestinalis and in the test with Streptococcus salivarius were 1.06 and 0.982, respectively.
In the case of `CCOP(=S)(OCC)Oc1cnccn1`, the entries for the “growth AUC” value in the test on Roseburia intestinalis and with Streptococcus salivarius were 0.976 and 1, respectively.
`NC(=O)/N=C1/SCCN1Cc1ccc(Cl)nc1`: the “growth AUC” value in the test with Roseburia intestinalis is 0.989; with Streptococcus salivarius it was 1.04.
The corresponding values for `CC1(C)C(C=C(Cl)Cl)[C@@H]1C(=O)O[C@@H](C#N)c1ccc(F)c(Oc2ccccc2)c1` (some centres not stated) are 0.916 and 1.
For `CNC(=O)N(C)c1nnc(C(C)(C)C)s1`, in that order: 1.03 and 0.959.
As for `CCC(C)c1ccccc1OC(=O)NC` (configuration not stated), the entries for the “growth AUC” value in the test on Roseburia intestinalis and with Streptococcus salivarius were 0.963 and 1.04, respectively.
Regarding `O=C(O)c1ccc(=O)[nH]c1`, the “growth AUC” value in the test on Roseburia intestinalis was 1.01; in the test with Streptococcus salivarius, 0.981.
Regarding `CNC(=O)Oc1cccc2c1OC(C)(C)C2=O`, the “growth AUC” value in the test with Roseburia intestinalis is 0.994; in the test with Streptococcus salivarius, 0.924.
With `CCC(C)(CC)c1cc(NC(=O)c2c(OC)cccc2OC)on1`, the “growth AUC” value was 0.963 in the test with Roseburia intestinalis and 0.979 in the test on Streptococcus salivarius.
`COP(=S)(OC)SCC(=O)N(c1ccc(Cl)cc1)C(C)C`: the entries for the “growth AUC” value with Roseburia intestinalis and in the test on Streptococcus salivarius were 1.03 and 0.992, respectively.
Regarding `CS/C(C)=N/OC(=O)N(C)SN(C)C(=O)O/N=C(\C)SC`, the figures for the “growth AUC” value in the test with Roseburia intestinalis and with Streptococcus salivarius were 1.01 and 0.955, respectively.
Consider `Oc1c(Br)cc(Br)cc1Br`, for which the “growth AUC” value in the test on Roseburia intestinalis was 1.08; with Streptococcus salivarius, 0.959.
In the case of `COc1c(Cl)ccc(Cl)c1Cl`, the “growth AUC” value in the test with Roseburia intestinalis is 1.01; with Streptococcus salivarius, 0.952.
For `O=C(O)c1nc(Cl)ccc1Cl`, in that order: 1.07 and 1.02.
On to `N#Cc1cc(I)c(O)c(I)c1`, for which the “growth AUC” value with Roseburia intestinalis was 0.993; in the test on Streptococcus salivarius, 0.898.
